According to the supplement of paper PMC6555819:

Assays:
Experiment in all cases: PBM binding z-score (relative to random genomic background probes); higher = stronger binding; sequences stand for … in GC…GCGATTGACAGCGTAGAATGAAGG
[1] = system: FXR:RXRa (NR concentration 270 nM, RXRa partner concentration 90 nM)
Outline: (§1)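 Scanned fluorescence from custom Agilent 4×180K protein-binding microarrays was regression-normalized. Binding z-scores use random background probes as reference. Ligand-free nuclear receptor dimers were incubated on the arrays for 1 h and detected with antibodies against each partner (one per run).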

[2] = system: LXRa:RXRa (NR concentration 270 nM, RXRa partner concentration 90 nM)
Outline: as §1

[3] = system: LXRa homodimer (NR concentration 270 nM)
Outline: as §1

[4] = system: LXRb:RXRa (NR concentration 270 nM, RXRa partner concentration 90 nM)
Outline: as §1

[5] = system: LXRb homodimer (NR concentration 270 nM)
Outline: as §1

[6] = system: PPARa:RXRa (NR concentration 270 nM, RXRa partner concentration 90 nM)
Outline: as §1

[7] = system: PPARg:RXRa (NR concentration 180 nM, RXRa partner concentration 90 nM)
Outline: as §1

[8] = system: PPARg:RXRa 270nM:90nM, anti-RXR (NR concentration 270 nM, RXRa partner concentration 90 nM)
Outline: as §1

[9] = system: PPARg:RXRa 30nM:10nM, anti-RXR (NR concentration 30 nM, RXRa partner concentration 10 nM)
Outline: as §1

[10] = system: PPARg:RXRa 90nM:30nM, anti-RXR (NR concentration 90 nM, RXRa partner concentration 30 nM)
Outline: as §1

[11] = system: PPARg:RXRa DBDmut IVT, anti-RXR (DBD mutation: RXRa K156A/R161A, NR concentration 270 nM, RXRa partner concentration 90 nM)
Outline: as §1

[12] = system: PPARg:RXRa IVT, anti-PPARg (NR concentration 270 nM, RXRa partner concentration 90 nM)
Outline: as §1

[13] = system: PPARg DBDmut:RXRa IVT, anti-PPARg (DBD mutation: PPARg1 K132A/R137A, NR concentration 270 nM, RXRa partner concentration 90 nM)
Outline: as §1

[14] = system: PPARg DBDmut IVT, anti-PPARg (DBD mutation: PPARg1 K132A/R137A, NR concentration 270 nM)
Outline: as §1

[15] = system: PPARg homodimer (NR concentration 180 nM)
Outline: as §1

[16] = system: PXR:RXRa (NR concentration 270 nM, RXRa partner concentration 90 nM)
Outline: as §1

[17] = system: PXR homodimer (NR concentration 270 nM)
Outline: as §1

[18] = system: RARa:RXR (NR concentration 270 nM, RXRa partner concentration 90 nM)
Outline: as §1

[19] = system: RARa homodimer (NR concentration 270 nM)
Outline: as §1

[20] = system: RARb:RXRa (NR concentration 270 nM, RXRa partner concentration 90 nM)
Outline: as §1

| Sequence | PBM binding z-score [1] | PBM binding z-score [2] | PBM binding z-score [3] | PBM binding z-score [4] | PBM binding z-score [5] | PBM binding z-score [6] | PBM binding z-score [7] | PBM binding z-score [8] | PBM binding z-score [9] | PBM binding z-score [10] | PBM binding z-score [11] | PBM binding z-score [12] | PBM binding z-score [13] | PBM binding z-score [14] | PBM binding z-score [15] | PBM binding z-score [16] | PBM binding z-score [17] | PBM binding z-score [18] | PBM binding z-score [19] | PBM binding z-score [20] |
| --- | --- | --- | --- | --- | --- | --- | --- | --- | --- | --- | --- | --- | --- | --- | --- | --- | --- | --- | --- | --- |
| CCGACTGGGGCAGAAAGGTTACCATCCCATCCGG | 0.0864 | 0.742 | -0.151 | 0.878 | -0.971 | 2.03 | 1.44 | 2.53 | 0.448 | 1.96 | 1.51 | 1.69 | -0.348 | -1.37 | 0.985 | 0.837 | -0.375 | 1.61 | -0.144 | 1.89 |
| TCATATAGGTAAACAGGTAAAAGTCCGTAAGTTA | 1.11 | 1.14 | 0.519 | 0.863 | 0.214 | 1.98 | 2.49 | 3.29 | 4.26 | 3.85 | 4.45 | 3.81 | 1.35 | 1.75 | 0.996 | 0.894 | 0.723 | 1.14 | 1.5 | 0.628 |
| AGAACGAGGGCAATGAGTTGAGAGCACGGGTGGC | 0.342 | -0.0458 | -0.343 | -0.251 | -0.332 | 1.42 | 1.39 | 1.17 | -0.064 | 0.763 | 2.9 | 2.73 | 0.608 | -0.139 | 0.0206 | 1.04 | 1.92 | 0.292 | -0.276 | 2.05 |
| CGAGCGAGGGCATGAGTTGATAGCAAATGCCGAT | 0.5 | 0.467 | -0.292 | 0.175 | -1.07 | 0.945 | 0.571 | 0.44 | -0.503 | 0.0146 | 0.598 | 0.064 | -0.548 | -1 | -0.175 | 0.544 | -0.137 | 0.536 | -0.541 | 2.03 |
| TCTATTAGTTGAAGGGAAACCGACGAGTCCGTTT | 0.681 | 0.912 | 0.189 | 0.65 | 0.644 | 0.587 | -0.183 | 2.13 | 4.34 | 3.16 | 2.49 | -0.0119 | 0.417 | 1.24 | 1.32 | 0.508 | 0.678 | 0.362 | 1.42 | 0.377 |
| GCAGACAGGTGCAACGCAGGTAACTCAGGGTGGC | -0.722 | -0.509 | -0.668 | -0.958 | -1.31 | -0.475 | 0.119 | -0.844 | -0.761 | -0.904 | -0.637 | -0.593 | -1.75 | -1.51 | -0.974 | -0.377 | -0.796 | 0.0404 | -1.09 | -0.3 |
| CCGACTGGGCCAAAGGTCATTGATTCCAATGCTC | 4.37 | 4.94 | 3.7 | 4.49 | 0.0732 | 6.09 | 11 | 10 | 8.79 | 12.1 | 3.83 | 5.72 | -0.642 | 0.24 | 4.69 | 5.36 | 1.79 | 5.72 | 0.97 | 4.52 |
| CCGACTGGGGCAGAAAGCTTACCATACCATCCGG | -0.854 | -0.845 | -0.778 | -0.743 | -0.693 | -0.683 | 0.434 | -0.227 | -0.693 | -0.772 | 1.49 | 0.739 | -1.01 | -2.56 | -0.236 | -0.856 | -0.585 | -1.22 | -0.188 | -0.092 |
| GGAACCAGGGCAAAGTTGATAGCATCTGTCGACG | 0.769 | 0.723 | -0.0781 | 0.931 | 0.32 | 4.38 | 7.33 | 7.61 | 6.29 | 7.86 | 4.31 | 4.92 | 0.131 | 1.82 | 1.1 | 0.754 | 0.639 | 0.798 | 0.36 | 2.22 |
| CTTGAAAGGTCGTGCTCAGGTGAGTATACCAAAC | 5.86 | 4.22 | 0.0529 | 4.1 | 0.221 | 5.03 | 2.74 | 3.62 | 0.962 | 2.69 | 0.999 | 2.01 | 1.03 | 0.763 | 1.71 | 3.72 | 0.102 | 4.53 | 0.107 | 3.99 |
| AGAATGAAGTTACCAAAGATCAGGGAAACGCTTG | -0.327 | 0.631 | -0.337 | -0.292 | -0.771 | -0.153 | 0.523 | 0.0888 | 0.0872 | 0.08 | -0.595 | -0.423 | 0.443 | 0.266 | -0.127 | -0.206 | -0.375 | -0.000481 | -0.214 | -0.335 |
| CCTGACGGGTCACTCCAGGTTATAGCATCGGAGT | 3.43 | 7.46 | 1.51 | 4.58 | -0.132 | 3.79 | 1.84 | 2.43 | 0.306 | 1.44 | 1.01 | 2.14 | -0.43 | -0.483 | 1.81 | 4.64 | 0.176 | 3.34 | -0.12 | 3.31 |
| ATATGTAGATTACATCCGGGTCATTCAGGCTATG | 1.18 | 1.51 | 0.625 | 1.99 | 0.664 | 2.51 | 1.42 | 1.25 | 0.659 | 1 | 1.44 | 2.32 | 1.43 | 1.61 | 1.18 | 2.53 | 1.22 | 2.88 | 0.587 | 1.38 |
| ACAGACAGGTGAGTGTAGGTAACTCAGCTGGACG | 0.257 | -0.0272 | -0.446 | -0.538 | -0.878 | 0.215 | 0.458 | 0.248 | -0.279 | -0.0696 | 0.831 | 1.24 | -0.529 | -0.0544 | 0.128 | -0.121 | 0.0184 | 0.216 | 0.676 | 0.392 |
| GGAACGAGGGCAAGTGGATAGCAGAGTTTGATGG | 0.68 | 0.618 | -0.0905 | 0.0624 | -0.475 | 1.36 | 1.21 | 1.21 | -0.127 | 0.598 | 3.83 | 2.95 | 0.27 | 0.066 | 0.34 | 0.612 | 0.421 | 0.505 | -0.0317 | 2.65 |
